Laboratory results taken from PubChem BioAssay (NCI).
Compounds without any hit were thinned out: in the full panel of roughly 83,000, 20% have a hit.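 Note: values are percent growth. 100 is the growth of untreated cells, values between 100 and 0 indicate rising inhibition; between -100 and 0 indicates cell death.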 A number with no mark means an inactive call. Activity calls are given as the source filed them. The calls were made as follows: active = growth percent below 10; inactive = the rest.

System: MOLT-4 leukemia
Assay: NCI-60 one-dose screen, 48 h (100 = growth as untreated, 0 = no growth, -100 = all killed)
Conditions: 10 µM unless noted

Question: How did the growth turn out when `CC1Cc2c(N(C)C)ncnc2N(C)c2ccc(O)cc21` (configuration not stated) was run?
Answer: The growth was 75.6%.

Question: `O=S(=O)(NCCCNc1cc(-c2cn(-c3ccccc3)nc2-c2cccc(O)c2)ccn1)c1ccc(C(F)(F)F)cc1` was tested. Which growth did it give?
Answer: Its growth is 16%.

Question: With `Cc1ccc(S(=O)(=O)N2CCC(C(=O)Nc3ccc(F)cc3F)CC2)cc1` as the molecule, how does the growth read?
Answer: The growth was 79.2%.

Question: How did the growth turn out when `COc1ccc2c(c1)NC(=O)CN2c1nc(NC2CC2)nc2ccccc12` was run?
Answer: Its growth is 33.9%.

Question: With `C=C1C(=O)O[C@H]2[C@H]1CC/C(COC(=O)NCCc1cccc(OC)c1)=C\CC[C@@]1(C)O[C@@H]21` as the molecule, how does the growth read?
Answer: The growth was 11.5%.

Question: For `COc1cc(-c2csc(NC(=O)c3cc(C(F)(F)F)cc(C(F)(F)F)c3)n2)cc(OC)c1OC`, which growth is on record?
Answer: Its growth is 20.5%.

Question: `Clc1nc(Cl)c2ncn(C/C=C/Cn3cnc4c(Cl)nc(Cl)nc43)c2n1` was tested. Which growth did it give?
Answer: Its growth is 80.8%.

Question: For `Cc1ccc2c(c1)C(C)Cc1c(ncnc1-n1cnc3ccccc31)N2C` (configuration not stated), which growth is on record?
Answer: Its growth is 11.7%.

Question: For `CCN(CC)S(=O)(=O)c1ccc2[nH]c(=O)cc(C(=O)Nc3ccc(OC)cc3OC)c2c1`, which growth is on record?
Answer: Its growth is 99.7%.

Question: Which growth does the source give for `COC(=O)CCCCCN=Cc1c(O)c(O)c(C(C)C)c2cc(C)c(-c3c(C)cc4c(C(C)C)c(O)c(O)c(C=NCCCCCC(=O)OC)c4c3O)c(O)c12` here?
Answer: The growth was 13.6%.

Question: Which growth does the source give for `CCC(=O)Oc1ccc2c(c1)CC[C@@H]1[C@@H]2CC[C@]2(C)C[C@H](OC(=O)CC)C[C@@H]12` here?
Answer: Its growth is 51.1%.

Question: `C=C1C(=O)O[C@H]2[C@H]1CC/C(COC(=O)NCc1cc(OC)cc(OC)c1)=C\CC[C@@]1(C)O[C@@H]21` was tested. Which growth did it give?
Answer: The growth was -3.45% (active).
